{"source": "PubChem BioAssay AID588591", "about": "(National Center for Advancing Translational Sciences (NCATS), 2011)", "note": "In all, about 390,000 compounds went through this assay and about 4,700 (1.2%) were called active. Entries that show only a call come without a potency. Another 4% or so got no clear call; they are omitted. Calls come from the whole dose curve; as a rule, active = well fitted inhibition curve with a large enough effect; inconclusive = small, poorly fitted or top-dose-only effect, or another doubt; inactive = no such curve, though single readings can be large or run the other way. The full list was thinned out, with actives kept by preference.", "data": [{"target": "DNA polymerase eta (Homo sapiens) (UniProt Q9Y253)", "sequence (Q9Y253 whole entry, looked up)": "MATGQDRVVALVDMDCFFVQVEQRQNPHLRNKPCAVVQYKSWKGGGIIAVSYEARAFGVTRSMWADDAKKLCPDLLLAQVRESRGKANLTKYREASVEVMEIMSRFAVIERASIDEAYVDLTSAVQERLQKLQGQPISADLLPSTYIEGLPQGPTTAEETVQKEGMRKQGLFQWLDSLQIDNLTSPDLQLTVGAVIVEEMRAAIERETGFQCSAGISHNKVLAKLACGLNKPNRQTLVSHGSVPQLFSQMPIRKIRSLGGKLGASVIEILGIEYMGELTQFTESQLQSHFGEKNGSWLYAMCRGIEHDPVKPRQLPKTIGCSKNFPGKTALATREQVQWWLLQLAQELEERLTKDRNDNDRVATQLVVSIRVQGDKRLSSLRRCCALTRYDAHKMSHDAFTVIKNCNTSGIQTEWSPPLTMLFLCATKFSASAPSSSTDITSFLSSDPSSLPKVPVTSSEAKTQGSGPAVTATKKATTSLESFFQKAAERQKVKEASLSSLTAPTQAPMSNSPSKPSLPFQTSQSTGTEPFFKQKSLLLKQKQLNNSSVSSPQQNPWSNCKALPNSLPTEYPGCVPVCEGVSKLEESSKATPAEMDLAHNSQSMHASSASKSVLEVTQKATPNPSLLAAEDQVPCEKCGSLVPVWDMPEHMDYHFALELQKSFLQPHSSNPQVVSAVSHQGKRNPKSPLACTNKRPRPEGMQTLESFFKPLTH", "assay": "qHTS for Inhibitors of Polymerase Eta; note: potency is the fitted concentration of half-maximal effect", "conditions": "recombinant Pol eta, fluorescent DNA replication assay; series mostly up to 114 µM", "procedure,_shortened": "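Pol eta at 10 nM preincubated with compounds 15 min at room temperature; reaction started with fluorescent substrate (50 nM final) and read kinetically at 0 and 10 min.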", "values": [{"compound": "CC(=O)Nc1cccc(NC(=O)CSc2nccn2Cc2ccc3c(c2)OCO3)c1", "Potency": "inactive"}, {"compound": "COc1ccc(CCNC(=O)c2ccc(CSCc3ccc(C)cc3)o2)cc1OC", "Potency": "inactive"}, {"compound": "Oc1ccc(Cn2cc[nH]c2=S)cc1", "Potency": "inactive"}, {"compound": "COc1ccc(Cn2c(C(=O)O)c(CNCCc3cccs3)c3ccc(OC)cc32)cc1", "Potency": "inactive"}, {"compound": "COc1ccccc1NC(=O)CSC1=Nc2ccccc2C2=NC(CC(=O)NCc3cccs3)C(=O)N12", "note": "(configuration not stated)", "Potency": "inactive"}, {"compound": "COc1cc(Nc2nc(-c3ccc(OC)c(OC)c3)nc3ccccc23)cc(OC)c1", "Potency": "inactive"}, {"compound": "C1=C(N2CCOCC2)/C(=C/c2nc3ccccc3[nH]2)CC1", "Potency": "20 µM (active)"}, {"compound": "Cc1cc2ccccc2n1CCNC(=O)c1ccc(F)cc1", "Potency": "inactive"}, {"compound": "O=C(c1ccco1)N1CCN(C(=O)c2ccc(COc3ccc(F)cc3)o2)CC1", "Potency": "inactive"}, {"compound": "Cc1ccc(N2CC(c3nnc(Cc4ccccc4Cl)o3)CC2=O)cc1", "note": "(configuration not stated)", "Potency": "inactive"}, {"compound": "Cc1ccc(C)c(CNC(=O)c2cc3ccccn3n2)c1", "Potency": "inactive"}, {"compound": "O=C(CCS(=O)(=O)c1cc(Br)cc2c1N(C(=O)C1CC1)CC2)Nc1ccc(Br)cc1F", "Potency": "inactive"}, {"compound": "Cc1ccc(NC(=O)c2cc(-c3ccc(C)o3)nc3ccccc23)nc1", "Potency": "22.4 µM (active)"}, {"compound": "CC(C)c1ccc(Nc2nnc(SCC(=O)c3nnc(-c4ccccc4)o3)s2)cc1", "Potency": "15.8 µM (active)"}, {"compound": "COCCN(CCOC)S(=O)(=O)c1ccc(C(=O)Nc2nc3c(s2)CCc2ccccc2-3)cc1", "Potency": "inactive"}, {"compound": "Cc1ccc(Cn2c(=O)n(Cc3nc(-c4ccccc4)no3)c(=O)c3cc4c(cc32)OCO4)cc1", "Potency": "inactive"}, {"compound": "C#CCOCCOCCOCCNc1nc(N2CCN(C(=O)CCCCCCCCCCNC(=O)[C@H]([C@@H](C)CC)n3cc(CCCCN=C(N)N)nn3)CC2)nc(N2CCN(C(=O)CCCCCCCCCCNC(=O)[C@H](CO)n3cc(CCCSC)nn3)CC2)n1", "Potency": "50.1 µM (active)"}, {"compound": "COc1ccccc1C(=O)N/C(=C/c1ccc2c(c1)OCO2)C(=O)Nc1cccc(C(=O)O)c1", "Potency": "inactive"}, {"compound": "Cc1cc(-c2ccccc2)n2nc(-c3ccccc3)cc2n1", "Potency": "inactive"}, {"compound": "CCC(C)OC(=O)C(C)Oc1ccc(-c2ccccc2)cc1", "note": "(configuration not stated)", "Potency": "inactive"}, {"compound": "CCOc1cccc2sc(N3CCN(C(=O)C4CC4)CC3)nc12", "Potency": "inactive"}, {"compound": "Cn1c(=O)[nH]c(=O)c2c1nc(NCCc1ccccc1)n2Cc1ccc(F)cc1", "Potency": "inactive"}, {"compound": "C=CCSc1nnc(N2C(=O)C(O)=C(C(=O)c3ccco3)C2c2ccc(F)cc2)s1", "note": "(configuration not stated)", "Potency": "inactive"}, {"compound": "O=[N+]([O-])c1cc(Cl)cc(/C=N/NC(=S)Nc2cc(S(=O)(=O)N3CCOCC3)ccc2Cl)c1O", "Potency": "50.1 µM (active)"}, {"compound": "CCOc1ccc(NC(=O)C(=O)NCCc2csc3nc(-c4ccccc4F)nn23)cc1", "Potency": "inactive"}, {"compound": "CCc1ccc(C2C(C(=O)Nc3ccccc3)=C(C)Nc3c(C(=O)Nc4ccc(C)cc4)cnn32)cc1", "note": "(configuration not stated)", "Potency": "inactive"}, {"compound": "CCCCn1c(=N)c(S(=O)(=O)c2ccccc2)cc2c(=O)n3cccc(C)c3nc21", "Potency": "inactive"}, {"compound": "COc1cccc(NC(=O)CN(C)C(=O)c2cc(Cl)nc3ccccc23)c1", "Potency": "inactive"}, {"compound": "CSc1nc(-c2ccccc2Cl)nc2c1Cc1c(CO)cnc(C)c1O2", "Potency": "inactive"}, {"compound": "CC(NC(=O)c1cc2c(=O)n3ccccc3nc2n(C(C)C)c1=N)c1ccccc1", "note": "(configuration not stated)", "Potency": "inactive"}, {"compound": "CCOC(=O)c1cc2c(=O)n3ccccc3nc2n(CC2CCCO2)c1=NC(=O)c1ccccc1F", "note": "(configuration not stated)", "Potency": "inactive"}, {"compound": "Cc1ccc2cc(/C=N/Nc3ccc(C(=O)O)cc3)c(Cl)nc2c1", "Potency": "50.1 µM (active)"}, {"compound": "CCOC(=O)C1CCN(C(c2ccc(F)cc2)c2sc3nc(-c4ccco4)nn3c2O)CC1", "note": "(configuration not stated)", "Potency": "inactive"}, {"compound": "CN1CCOC1c1ccc(C2OCCN2C)cc1", "note": "(configuration not stated)", "Potency": "20 µM (active)"}, {"compound": "Cc1ccc(S(=O)(=O)/N=S(\\C)C(C)C)cc1", "note": "(configuration not stated)", "Potency": "inactive"}, {"compound": "Cc1cccc(C(C)C)c1NC(=O)C(NS(=O)(=O)c1cccc2nsnc12)c1ccccc1", "note": "(configuration not stated)", "Potency": "inactive"}, {"compound": "CCOC(=O)c1ccc(NC(=O)CCn2cnnn2)cc1", "Potency": "inactive"}, {"compound": "CCN(CC)c1ccc(NC(=O)Cn2nc3c(cc2=O)CCCC3)c(C)c1", "Potency": "inactive"}, {"compound": "CCN(CC)S(=O)(=O)c1cc(C(=O)Nc2ccccn2)ccc1C", "Potency": "inactive"}, {"compound": "Cn1c(=O)c2c(nc(Oc3ccc(C#N)cc3)n2Cc2ccc(Cl)cc2Cl)n(C)c1=O", "Potency": "inactive"}, {"compound": "NC1CCN(O)C1=O", "note": "(configuration not stated)", "Potency": "inactive"}, {"compound": "O=C(NC1CCCCC1)C1CCCN(S(=O)(=O)c2ccc(Br)s2)C1", "note": "(configuration not stated)", "Potency": "inactive"}, {"compound": "Cc1cc(O)c(C(c2ccccc2)N2CCN(c3ccccc3F)CC2)c(=O)n1Cc1ccco1", "note": "(configuration not stated)", "Potency": "inactive"}, {"compound": "COc1ccc(Nc2ncc3c(n2)CCN(C(=O)OC(C)(C)C)C3)cc1", "Potency": "inactive"}, {"compound": "O=C(COC(=O)c1ccccc1C(=O)N1CCN(c2ccccc2)CC1)NCc1ccccc1", "Potency": "inactive"}, {"compound": "CCOC(=O)/C=C/c1ccc(C(F)(F)F)cc1S(=O)(=O)NC(C)(C)C", "Potency": "inactive"}, {"compound": "COc1ccc(Cl)cc1NC(=O)CSc1nc(=O)[nH]c2c1CCCC2", "Potency": "inactive"}, {"compound": "O=C(CC(c1cccs1)N1Cc2ccccc2C1=O)Nc1ccc(F)cc1F", "note": "(configuration not stated)", "Potency": "inactive"}, {"compound": "O=C(NCc1ccco1)c1sc2cccc(F)c2c1Cl", "Potency": "inactive"}, {"compound": "O=C(COC(=O)c1cc(=O)[nH]c2ccccc12)Nc1nc(-c2cccc(Br)c2)cs1", "Potency": "inactive"}, {"compound": "COc1cccc2c(C)c(C(=O)O)[nH]c12", "Potency": "12.6 µM (active)"}, {"compound": "Cc1ccc(C)c(N2CCN(C(=O)Cn3ncc4c(=O)oc5ccc(C)cc5c43)CC2)c1", "Potency": "inactive"}, {"compound": "COc1cc(CNCCSc2nnnn2C)ccc1OCc1ccc(Cl)cc1Cl", "Potency": "inactive"}, {"compound": "COc1ccc(OCC(=O)Nc2nnc(-c3ccco3)s2)cc1", "Potency": "56.2 µM (active)"}, {"compound": "COCOc1cc(O)c(C(=O)/C=C/c2ccc(OCOC)c(OCOC)c2)c(OCOC)c1", "Potency": "inactive"}, {"compound": "Cc1ccc2nc(-c3ccc(O)cc3)c(Nc3ccc4c(c3)OCO4)n2c1", "Potency": "inactive"}, {"compound": "CCCOc1ccc(C2c3c(-c4ccccc4O)n[nH]c3C(=O)N2Cc2cccnc2)cc1", "note": "(configuration not stated)", "Potency": "inactive"}, {"compound": "O=C(CCc1nc2sc3c(c2c(=O)[nH]1)CCCC3)NCC(=O)Nc1ccccc1Br", "Potency": "8.91 µM (active)"}, {"compound": "Fc1ccc(CSc2nc(NCc3ccccc3)c3ccccc3n2)cc1", "Potency": "inactive"}, {"compound": "Cc1cccc(-c2nc(SCc3ccc(Br)cc3)n3[nH]c(=O)cc3n2)c1", "Potency": "inactive"}, {"compound": "CC(C)(C)NC(=O)CSc1nc(-c2ccc(F)cc2)cc(C(F)(F)F)n1", "Potency": "inactive"}, {"compound": "Cc1noc(C)c1NC(=O)Nc1ccc2c(c1)C(=O)N([C@H](C)CO)C[C@H](C)[C@@H](CN(C)C(=O)Nc1ccc(C(F)(F)F)cc1)O2", "Potency": "inactive"}, {"compound": "Cc1ccc(S(=O)(=O)n2nc(C)c(S(=O)(=O)N3CCCCCC3)c2C)cc1", "Potency": "inactive"}, {"compound": "COc1cccc(CNS(=O)(=O)c2ccc3c(c2)CC(C)N3C(=O)C2CCC2)c1", "note": "(configuration not stated)", "Potency": "inactive"}, {"compound": "O=C(O)c1ccc2c(c1)C(=O)N(c1ccc(/C=C/C(=O)c3ccccc3)cc1)C2=O", "Potency": "22.4 µM (active)"}, {"compound": "COc1cccc(CNC(=O)CCC(=O)N2CC3CCCN3c3ccccc32)c1", "note": "(configuration not stated)", "Potency": "inactive"}, {"compound": "CCOc1ccc(NC(=O)c2c(NC(=O)Cc3ccccc3)sc3c2CCC(C)C3)cc1", "note": "(configuration not stated)", "Potency": "inactive"}, {"compound": "Cc1ccc(Cl)cc1N1CCN(C(=O)c2cnc3c(-c4ccc(F)cc4)c(C)nn3c2C)CC1", "Potency": "inactive"}, {"compound": "CN(C(=O)CSc1nc2ccccc2n1Cc1ccccc1C#N)c1ccccc1", "Potency": "inactive"}, {"compound": "Cc1cc(F)ccc1NC1(c2ccccc2)C(=O)c2ccccc2C1=O", "Potency": "inactive"}, {"compound": "N#Cc1c(-c2cccs2)nc(SCC(=O)c2ccc(Br)cc2)[nH]c1=O", "Potency": "35.5 µM (active)"}, {"compound": "Oc1c(Cl)cc(Cl)c(Cl)c1Cc1c(O)c(Cl)cc(Cl)c1Cl", "Potency": "44.7 µM (active)"}, {"compound": "Cc1cccc(CC(=O)N2CC(=O)Nc3ccc(F)cc3C2c2ccccc2)c1", "note": "(configuration not stated)", "Potency": "inactive"}, {"compound": "COC(=O)c1ccccc1NS(=O)(=O)c1ccc2c(c1)CCCN2C(C)=O", "Potency": "inactive"}, {"compound": "COc1ccc(Cl)cc1NC(=O)CCC(=O)c1ccc(C)cc1", "Potency": "inactive"}, {"compound": "Cc1cc(O)c(C(=O)/C=C/c2c(F)c(F)c(F)c(F)c2F)c(=O)o1", "Potency": "35.5 µM (active)"}, {"compound": "COC(=O)Nc1ccc(S(=O)(=O)Nc2cc(OC)nc(OC)n2)cc1", "Potency": "inactive"}, {"compound": "CCc1ccc(S(=O)(=O)c2nnn3c2nc(NCc2ccccc2OC)c2cc(Cl)ccc23)cc1", "Potency": "inactive"}, {"compound": "CC(=O)c1ccc(NC(=O)COc2ccccc2-c2nc(-c3ccccc3)no2)cc1", "Potency": "inactive"}, {"compound": "COc1cccc2c1cc1c(=O)n(CC(=O)N3CCN(c4cccc(Cl)c4)CC3)nc(C)n12", "Potency": "inactive"}, {"compound": "COc1cccc(NC(=O)CN2C(=O)c3ccccc3Sc3ncccc32)c1", "Potency": "inactive"}, {"compound": "C=C(C)C(=O)Nc1cccc(C2=NOC3(C2)C[C@H](C(N)=O)N(C(=O)C(c2ccccc2)c2ccccc2)C3)c1", "note": "(some centres not stated)", "Potency": "3.98 µM (active)"}, {"compound": "Cc1cc(C)c2oc(C(=O)Nc3ccc(S(=O)(=O)N4CCCCCC4)cc3)cc(=O)c2c1", "Potency": "inactive"}, {"compound": "O=C(CCNC(=O)c1ccccc1)NN=Cc1ccc(Br)o1", "Potency": "56.2 µM (active)"}, {"compound": "CCOc1ccc(NC(=O)c2cn(C3CCCCC3)c(=O)c3c2c2ccccc2n3C)cc1", "Potency": "inactive"}, {"compound": "Cn1c(=O)oc2cc(S(=O)(=O)CCC(=O)NCCc3ccc(Cl)cc3)ccc21", "Potency": "inactive"}, {"compound": "CCc1nnc2c3ccccc3nc(N3CCN(c4ccc(C)cc4C)CC3)n12", "Potency": "inactive"}, {"compound": "COc1ccc(OC)c(NC(=O)C2CCN(S(=O)(=O)c3ccc(C)cc3)CC2)c1", "Potency": "inactive"}, {"compound": "CCN(CCCNC(=O)c1cc2c(=O)n(CC)c3ccccc3c2s1)Cc1ccccc1", "Potency": "inactive"}, {"compound": "CN1CCN(Cc2nc3cc(NC(=O)COc4ccc([N+](=O)[O-])cc4)ccc3n2C)CC1", "Potency": "inactive"}, {"compound": "COc1cc(/C=C2/C(=O)NN(c3cccc(Cl)c3)C2=O)cc(Br)c1O", "Potency": "89.1 µM (active)"}, {"compound": "O=C(O)CCC(=O)N(Cc1cccs1)Cc1cccs1", "Potency": "20 µM (active)"}, {"compound": "CCOc1ccc(S(=O)(=O)N(CC(=O)NCCSCc2ccc(C)cc2)c2ccccc2)cc1", "Potency": "inactive"}, {"compound": "CCOc1ccccc1NC(=O)c1ccc2c(c1)CCN2S(=O)(=O)c1ccc(C)cc1", "Potency": "inactive"}, {"compound": "COc1ccc(C)cc1Nc1nc2ccccc2c2nnc(C)n12", "Potency": "inactive"}, {"compound": "CCOc1ccc(NC(=O)c2ncoc2-c2ccco2)cc1", "Potency": "inactive"}, {"compound": "Cc1ccccc1NC(=O)c1ccc(COc2ccc3c(C)cc(=O)oc3c2)cc1", "Potency": "inactive"}]}]}
